PubChem BioAssay
Calls of active or inactive are those of the source.

Columns and labels:
[1] = test system: Human papillomavirus type 1a protein E7 (residues 44-93); assay: HPV1a E7 fragment binders on microarrays, primary screen, biochemical, small-molecule microarray, residues 44-93, 635 nm fluorescence (AID 1108); details: small-molecule microarray binding, fluorescence 635 nm; higher = more signal;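 also: E7 fragment applied at 1 µg/mL in TBST for 1 h at 4 C; score combines spot fluorescence with its signal to noise ratio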
[2] = modulators of HCV replicon luciferase signal, primary screen, HCV replication inhibitor project, Huh7 cells, luciferase reporter (AID 1109); details: 48 h, higher = more signal;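 also: huh7 hepatoma cells harbouring a luciferase neomycin HCV replicon reporter; luciferase luminescence as measure of HCV replicon replication; test concentration not given here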
[3] = molecular target: Left-right determination factor 2 (Homo sapiens) (UniProt O00292); assay: LEFTY2 binders on small-molecule microarrays, primary screen, biochemical, small-molecule microarray, 635 nm fluorescence scan (AID 1110); details: LEFTY2 binding, higher = more signal
Sequence of Left-right determination factor 2 (Homo sapiens) (O00292 whole entry, looked up): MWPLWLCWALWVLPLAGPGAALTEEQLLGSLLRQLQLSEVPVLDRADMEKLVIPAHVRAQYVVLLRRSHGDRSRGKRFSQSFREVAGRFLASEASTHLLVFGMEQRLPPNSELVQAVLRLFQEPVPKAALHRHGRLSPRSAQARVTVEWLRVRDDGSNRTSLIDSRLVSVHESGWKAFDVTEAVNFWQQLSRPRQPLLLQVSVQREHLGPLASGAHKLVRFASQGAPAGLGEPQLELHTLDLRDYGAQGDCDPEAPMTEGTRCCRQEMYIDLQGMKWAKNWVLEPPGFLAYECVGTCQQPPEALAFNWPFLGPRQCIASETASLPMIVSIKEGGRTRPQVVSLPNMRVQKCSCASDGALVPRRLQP

[4] = molecular target: Calmodulin-1 (Homo sapiens) (UniProt P0DP23); assay: CALM1 binders on microarrays, EGTA buffer, profiling panel, biochemical, small-molecule microarray, Cy5-labelled CALM1 (AID 1111); details: Cy5-CALM1 binding fluorescence, higher = more signal;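 also: labelled calmodulin applied in Tris saline Tween buffer holding calcium plus EGTA and DTT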
[5] = molecular target: Calmodulin-1 (Homo sapiens) (UniProt P0DP23); assay: calcium-bound CALM1 binders on microarrays, profiling panel, artefact control for SMM control-protein annotation, biochemical, small-molecule microarray, Cy5-labelled CALM1, plus calcium (AID 1112); details: Cy5-CALM1 binding fluorescence, higher = more signal;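 also: score merges spot fluorescence with signal to noise from triplicate slides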
[6] = small-molecule microarray binders of probe aWnt5a, primary screen, biochemical, biotinylated probe, 635/667 nm fluorescence (AID 1113); details: higher = more signal;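 also: score merges 667 nm fluorescence intensity with signal-to-noise per printed feature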
[7] = small-molecule microarray binders of probe aShh, primary screen, biochemical, biotinylated probe, 635/667 nm fluorescence (AID 1114); details: higher = more signal;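 also: probe is biotin-labelled aShh protein from a stem cell growth factor screen; measures binding of labelled protein to compounds printed on the slide; score merges feature fluorescence at 667 nm with signal-to-noise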
[8] = small-molecule microarray binders of probe aNog, primary screen, biochemical, biotinylated probe, 635/667 nm fluorescence (AID 1115); details: higher = more signal;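 also: probe is biotinylated aNog protein used at 0.15 µg/mL for 1 h at 4 C; z-score combines 667 nm fluorescence of each spot with its signal to noise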
[9] = molecular target: Torsin-1A-interacting protein 1 (Homo sapiens) (UniProt Q5JTV8); assay: LAP1 binders from COS7 cell lysate, primary screen, small-molecule microarray, 635/667 nm fluorescence (AID 1116); details: COS7-hLAP1 lysate binding, 635 nm fluorescence, higher = more signal
Sequence of Torsin-1A-interacting protein 1 (Homo sapiens) (Q5JTV8 whole entry, looked up): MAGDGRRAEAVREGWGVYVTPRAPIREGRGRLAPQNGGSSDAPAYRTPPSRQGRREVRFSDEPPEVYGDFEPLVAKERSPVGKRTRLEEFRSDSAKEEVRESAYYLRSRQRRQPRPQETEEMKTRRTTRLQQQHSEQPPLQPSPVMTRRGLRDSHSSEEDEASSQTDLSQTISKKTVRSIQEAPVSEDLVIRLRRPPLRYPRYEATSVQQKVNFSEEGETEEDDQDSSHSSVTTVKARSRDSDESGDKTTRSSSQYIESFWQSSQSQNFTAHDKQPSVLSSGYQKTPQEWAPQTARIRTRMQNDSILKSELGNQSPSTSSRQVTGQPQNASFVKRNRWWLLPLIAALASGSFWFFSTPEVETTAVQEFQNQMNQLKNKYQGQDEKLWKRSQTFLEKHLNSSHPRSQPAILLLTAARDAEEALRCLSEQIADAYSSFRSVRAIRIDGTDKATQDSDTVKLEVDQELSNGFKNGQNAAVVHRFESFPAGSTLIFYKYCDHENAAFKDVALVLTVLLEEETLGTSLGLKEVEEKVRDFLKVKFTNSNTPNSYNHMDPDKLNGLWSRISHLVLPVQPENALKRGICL

[10] = molecular target: Alpha-bungarotoxin (Bungarus multicinctus) (UniProt P60615); assay: alpha-bungarotoxin binders on microarray, profiling panel, artefact control for SMM control protein annotation, biochemical, small-molecule microarray, Alexa647 label, 635/667 nm fluorescence (AID 1117); details: alpha-BTX-A647 binding fluorescence, higher = more signal
Sequence of Alpha-bungarotoxin (Bungarus multicinctus) (P60615 whole entry, looked up): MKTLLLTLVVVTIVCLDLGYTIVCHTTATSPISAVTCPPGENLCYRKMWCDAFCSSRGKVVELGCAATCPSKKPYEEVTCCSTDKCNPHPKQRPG

[11] = molecular target: Albumin (Bos taurus) (UniProt P02769); assay: bovine serum albumin binders on microarray, profiling panel, artefact control for SMM control protein annotation, biochemical, small-molecule microarray, Alexa647 label, 635/667 nm fluorescence (AID 1118); details: BSA-A647 binding, fluorescence 635 nm, higher = more signal;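 also: score merges 667 nm emission intensity and signal-to-noise per printed compound spot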
Sequence of Albumin (Bos taurus) (P02769 whole entry, looked up): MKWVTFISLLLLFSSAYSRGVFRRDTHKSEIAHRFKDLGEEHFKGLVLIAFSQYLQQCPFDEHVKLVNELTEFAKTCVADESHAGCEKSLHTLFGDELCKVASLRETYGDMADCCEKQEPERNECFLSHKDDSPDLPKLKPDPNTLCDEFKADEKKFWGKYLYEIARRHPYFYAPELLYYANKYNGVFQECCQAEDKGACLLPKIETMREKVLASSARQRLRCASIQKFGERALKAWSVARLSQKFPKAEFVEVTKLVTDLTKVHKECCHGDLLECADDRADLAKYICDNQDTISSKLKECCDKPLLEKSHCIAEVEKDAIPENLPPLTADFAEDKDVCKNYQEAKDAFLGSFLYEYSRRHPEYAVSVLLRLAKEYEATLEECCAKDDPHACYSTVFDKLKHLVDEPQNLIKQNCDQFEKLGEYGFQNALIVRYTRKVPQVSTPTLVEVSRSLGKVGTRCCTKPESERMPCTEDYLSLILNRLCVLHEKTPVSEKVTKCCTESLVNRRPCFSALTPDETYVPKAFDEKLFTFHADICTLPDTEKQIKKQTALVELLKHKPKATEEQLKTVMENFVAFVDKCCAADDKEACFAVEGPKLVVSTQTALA

[12] = small-molecule microarray binders of probe aXIP, primary screen, biochemical, NeuroSMM set, 635/667 nm fluorescence (AID 1119); details: higher = more signal, called active from +8 up or from −8 down;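 also: probe is the protein aXip251-270 applied at 1 µg/mL to compound-printed slides; binding of probe to printed compounds measured as 667 nm fluorescence plus signal to noise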
[13] = small-molecule binders of probe aNOTCH3, primary screen, biochemical, small-molecule microarray, 635/667 nm fluorescence (AID 1120); details: higher = more signal;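 also: probe is a biotin-tagged antibody raised against NOTCH3 rather than NOTCH3 protein; score merges spot fluorescence near 667 nm with spot signal to noise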
[14] = small-molecule binders of probe aNOTCH2, primary screen, biochemical, small-molecule microarray, 635/667 nm fluorescence (AID 1121); details: higher = more signal;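 also: score merges feature fluorescence read at 667 nm with its signal to noise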
[15] = molecular target: Carbonic anhydrase 2 (Homo sapiens) (UniProt P00918); assay: CAII small-molecule binders, profiling panel, biochemical, small-molecule microarray, Alexa647-labelled CAII (AID 1122); details: CAII-A647 binding fluorescence, higher = more signal
[16] = COS7 lysate on small-molecule microarray, probe aHis, 635 nm (AID 1123); details: COS7 cell lysate, fluorescence, higher = more signal;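 also: z-score combines 667nm fluorescence intensity with signal-to-noise per printed compound spot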
[17] = compound binding in COS7 lysate, probe aLAP1, primary screen, cell lysate, small-molecule microarray (AID 1124); details: probe aLAP1, fluorescence, higher = more signal;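 also: lysate comes from COS7 cells expressing LAP1 and is applied at 0.3 µg/mL; score merges spot fluorescence near 667 nm with signal-to-noise over triplicate slides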
[18] = test system: Sam68 (KHDRBS1); assay: Sam68 small-molecule binders, primary screen, biochemical, small-molecule microarray, 635 nm fluorescence (AID 1125); details: small-molecule microarray binding, higher = more signal;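 also: score merges 667 nm channel intensity with signal to noise over triplicate slides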
[19] = test system: Chordin-like protein 2 (CHRDL2); assay: CHRDL2 small-molecule binders, primary screen, biochemical, small-molecule microarray, 635 nm fluorescence (AID 1126); details: small-molecule microarray binding, fluorescence 635 nm; higher = more signal;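 also: printed compound slides probed with Chrdl2 protein at 4 µg/mL for 1 h at 4 C; score merges 667 nm emission intensity with signal to noise over three replicate slides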
[20] = molecular target: Concanavalin-A (Canavalia ensiformis) (UniProt P02866); assay: ConA small-molecule binders, primary screen, artefact control for SMM control protein annotation, biochemical, small-molecule microarray, Alexa647 label, 635 nm (AID 1127); details: ConA-A647 binding fluorescence, higher = more signal;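 also: z combines 667 nm emission intensity with signal-to-noise across three replicate slides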
Sequence of Concanavalin-A (Canavalia ensiformis) (P02866 whole entry, looked up): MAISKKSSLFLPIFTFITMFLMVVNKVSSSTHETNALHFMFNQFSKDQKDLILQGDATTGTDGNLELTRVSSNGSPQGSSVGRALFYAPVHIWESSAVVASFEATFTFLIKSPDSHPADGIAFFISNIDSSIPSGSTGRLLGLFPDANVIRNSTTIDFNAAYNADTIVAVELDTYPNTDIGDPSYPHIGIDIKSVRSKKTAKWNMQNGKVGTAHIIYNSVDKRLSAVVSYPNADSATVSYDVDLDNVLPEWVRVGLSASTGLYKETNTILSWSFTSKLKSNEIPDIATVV

| Compound | composite z-score [1] | z-score [2] | composite z-score [3] | composite z-score [4] | composite z-score [5] | composite z-score [6] | composite z-score [7] | composite z-score [8] | composite z-score [9] | composite z-score [10] | composite z-score [11] | composite Z-score [12] | composite z-score [13] | composite z-score [14] | composite z-score [15] | composite z-score [16] | composite z-score [17] | composite z-score [18] | composite z-score [19] | composite z-score [20] |
| --- | --- | --- | --- | --- | --- | --- | --- | --- | --- | --- | --- | --- | --- | --- | --- | --- | --- | --- | --- | --- |
| CN1C(=O)C2C(C1=O)C1C=C(c3ccc(CO)cc3)C2C(C2CC2)N1Cc1cc2c(cc1Br)OCO2 (stereo not given) | 1.36 | -1.11 | 0.72 | 1.68 | 0.6 | -0.027 | -0.0866 | 1.04 | 2.24 | 1.73 | 1.03 | 1.55 (inactive) | 0.211 | 0.109 | 0.786 | 3.13 | 0.863 | 1.3 | 0.258 | 1.16 |
| Cc1ccc(S[C@]2(C(=O)NCCCN(C)C)CC(=O)N(C(C)C)[C@@H]2c2ccc(CO)cc2I)cc1 | -0.257 | -2.53 | -0.829 | 0.314 | 0.344 | -0.0748 | -0.0035 | -0.487 | 0.309 | 0.397 | 0.746 | -0.181 (inactive) | -0.004 | -0.127 | 0.721 | 1.23 | 0.693 | 0.271 | -0.0376 | 0.257 |
| O=C1C2C=CC(C(O)c3cccc4ccccc34)N(n3cnnc3)C2C(=O)N1Cc1ccccc1 (stereo not given) | 0.0125 | -1.16 | 0.102 | 0.197 | -0.151 | 1.06 | -0.309 | 2.2 | 0.67 | 0.274 | -0.0146 | -0.415 (inactive) | 1.28 | 0.747 | 0.754 | 0.434 | 0.544 | -0.131 | 0.166 | 0.0912 |
| [N-]=[N+]=NCc1ccccc1[C@@H]1OC(c2ccc(OCCCO)cc2)=N[C@]1(Cc1ccccc1)C(=O)O | 1.38 | -0.297 | -0.252 | 1.14 | 0.518 | -0.0479 | 0.0711 | -0.419 | 0.767 | 0.865 | 0.188 | 1.38 (inactive) | -0.0362 | -0.0836 | 0.607 | 2.25 | -0.324 | 1.13 | -0.817 | 0.802 |
| C=C(C(=O)CC[C@H](OC(=O)c1cccnc1)c1ccccc1OCCO)C(C)C | 1.05 | -2.71 | 0.753 | -0.62 | -1.24 | 0.121 | -0.0035 | -0.176 | 1.99 | 0.892 | -0.609 | -0.507 (inactive) | 0.143 | -0.129 | 0.543 | 1.28 | 0.86 | 0.912 | 1.39 | 0.49 |
| CCCCC(=O)N(Cc1ccccc1F)[C@@H]1CC(C(=O)NCCO)=C[C@H](Oc2c(I)cc(CO)cc2OC)[C@H]1O | 1.42 | -1.06 | 1.29 | 3.17 | 1.4 | 0.0004 | 0.123 | -0.083 | 0.994 | 1.79 | -0.823 | -0.685 (inactive) | 0.201 | -0.0128 | 0.521 | 1.54 | 0.44 | 1.3 | 1.5 | 1.19 |
| COc1ccc([Si](C)(C)[C@H]2[C@H](CCO)O[C@@]3(C(=O)N(Cc4ccccc4)c4ccc(N5C(=O)COc6ccccc65)cc43)[C@@H]2C)cc1 | -1.13 | -4.64 | 0.206 | 1.44 | 1.12 | -0.136 | 0.108 | -0.487 | 0.216 | 0.662 | 0.449 | 0.412 (inactive) | -0.0431 | -0.0552 | 0.443 | 0.69 | 0.11 | -0.101 | -0.516 | 0.211 |
| C=CCC(OC(C)=O)[C@@H]1[C@@H](N(Cc2cc3ccccc3o2)C(=O)c2ccc(-c3ccccc3)cc2)c2cc(OCCCO)ccc2N1C(=O)Cc1ccc2ccccc2c1 (stereo not given in full) | 0.006 | -0.532 | -0.36 | -0.27 | 0.459 | -0.0704 | -0.0709 | -0.267 | 0.0452 | 0.738 | -0.0043 | -0.12 (inactive) | -0.0716 | -0.166 | -0.127 | 0.466 | 0.255 | -0.156 | 0.213 | -0.136 |
| O=c1cccc(-c2cccc3ccccc23)o1 | -0.285 | -0.497 | -0.905 | 0.088 | 0.33 | -0.0751 | -0.138 | 1.25 | 0.78 | 0.541 | 0.702 | 0.276 (inactive) | -0.0377 | 0.0135 | 0.475 | 0.458 | 0.871 | 0.11 | -0.671 | -0.511 |
| O=C1O[C@@H](c2ccccc2)[C@@H](c2ccccc2)N2[C@@H](c3ccc(O)cc3)[C@]3(C(=O)Nc4ccc(C#CCCO)cc43)[C@@H](C(=O)N3CCCCCCC3)[C@H]12 | 0.777 | -1.18 | 0.51 | 2.37 | 1.05 | 0.861 | -0.116 | 2.68 | 3.66 | 2.14 | -0.126 | 5.37 (inactive) | 1.3 | 0.612 | 0.766 | 3.26 | 0.991 | 1.16 | 1.43 | 0.884 |
| C=C[C@H](OC)[C@@H](OC(=O)Nc1ccc(SC)cc1)c1ccc(OCCO)cc1 | 1.03 | 2.8 | 0.105 | 0.0629 | 0.362 | 0.0433 | -0.0035 | 0.375 | 1.35 | 1.62 | 0.383 | 0.651 (inactive) | -0.15 | -0.0956 | 0.503 | 1.45 | 0.503 | 0.904 | 0.0669 | 0.713 |
